# In PubChem BioAssay:
# The source made the active and inactive calls.
# Experiments:
# [1] = tested on: Plasmodium falciparum Sir2 (PF13_0152, Sir2A); test: pfSir2 binders on small-molecule microarrays, primary screen, biochemical, small-molecule microarray, 635 nm fluorescence (AID 1098); settings: small-molecule microarray binding, fluorescence 635 nm; higher = more signal;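 further: score merges spot fluorescence intensity with its signal-to-noise ratio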
# [2] = small-molecule microarray binders of probe aDKK1, primary screen, biochemical, biotinylated probe, 635/667 nm fluorescence (AID 1099); settings: higher = more signal;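 further: score merges 667nm spot fluorescence with signal to noise across triplicate slides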
# [3] = small-molecule microarray binders of probe aCHRDL2, primary screen, biochemical, biotinylated probe, 635/667 nm fluorescence (AID 1100); settings: higher = more signal
# [4] = splicing luciferase reporter signal modulators, primary screen, spliceosome inhibition project, cell-based, HEK293, splice +/- reporter (AID 1101); settings: luminescence, 24 h, higher = more signal, called active from +8 up or from −8 down;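 further: HEK293 cells carrying a splicing-competent luciferase reporter gene; test concentration not given here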
# [5] = target: Fibroblast growth factor 10 (Homo sapiens) (UniProt O15520); test: FGF10 binders on small-molecule microarrays, primary screen, biochemical, small-molecule microarray, 635 nm fluorescence (AID 1102); settings: FGF10 binding, fluorescence 635 nm, higher = more signal
# [6] = tested on: glycogen synthase kinase-3 (GSK3A per assay name; protocol says GSK3B); test: GSK3 binders on small-molecule microarrays, primary screen, biochemical, small-molecule microarray, 635 nm fluorescence, GSK3A (AID 1103); settings: small-molecule microarray binding, fluorescence 635 nm; higher = more signal; further: the record names both GSK3A and GSK3B
# [7] = target: Epidermal growth factor receptor (Homo sapiens) (UniProt P00533); test: EGFR binders on small-molecule microarrays, primary screen, biochemical, small-molecule microarray, 635 nm fluorescence (AID 1104); settings: EGFR binding, higher = more signal;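 further: score merges 667 nm emission intensity with spot signal to noise over triplicate slides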
# [8] = target: Follistatin-related protein 3 (Homo sapiens) (UniProt O95633); test: FSTL3 binders on small-molecule microarrays, primary screen, biochemical, small-molecule microarray, 635 nm fluorescence (AID 1105); settings: FSTL3 binding, higher = more signal;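 further: score merges emission near 667 nm and signal to noise per printed spot across three slides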
# [9] = target: Dickkopf-related protein 1 (Homo sapiens) (UniProt O94907); test: DKK1 binders on small-molecule microarrays, primary screen, biochemical, small-molecule microarray, 635 nm fluorescence scan (AID 1106); settings: DKK1 binding, higher = more signal;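 further: score merges emission near 667 nm with signal to noise over three replicate slides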
# [10] = tested on: Inhibin beta A chain (activin A); test: INHBA (activin A) binders on microarrays, primary screen, biochemical, small-molecule microarray, 635 nm fluorescence scan (AID 1107); settings: small-molecule microarray binding, higher = more signal;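 further: mouse activin A protein probed at 4.33 µg/mL on printed slides; score merges bound-protein fluorescence near 667 nm with spot signal-to-noise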
# [11] = tested on: Human papillomavirus type 1a protein E7 (residues 44-93); test: HPV1a E7 fragment binders on microarrays, primary screen, biochemical, small-molecule microarray, residues 44-93, 635 nm fluorescence (AID 1108); settings: small-molecule microarray binding, fluorescence 635 nm; higher = more signal;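 further: E7 fragment applied at 1 µg/mL in TBST for 1 h at 4 C; score combines spot fluorescence with its signal to noise ratio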
# [12] = modulators of HCV replicon luciferase signal, primary screen, HCV replication inhibitor project, Huh7 cells, luciferase reporter (AID 1109); settings: 48 h, higher = more signal;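 further: huh7 hepatoma cells harbouring a luciferase neomycin HCV replicon reporter; luciferase luminescence as measure of HCV replicon replication; test concentration not given here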
# [13] = target: Left-right determination factor 2 (Homo sapiens) (UniProt O00292); test: LEFTY2 binders on small-molecule microarrays, primary screen, biochemical, small-molecule microarray, 635 nm fluorescence scan (AID 1110); settings: LEFTY2 binding, higher = more signal
# [14] = target: Calmodulin-1 (Homo sapiens) (UniProt P0DP23); test: CALM1 binders on microarrays, EGTA buffer, profiling panel, biochemical, small-molecule microarray, Cy5-labelled CALM1 (AID 1111); settings: Cy5-CALM1 binding fluorescence, higher = more signal;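 further: labelled calmodulin applied in Tris saline Tween buffer holding calcium plus EGTA and DTT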
# [15] = target: Calmodulin-1 (Homo sapiens) (UniProt P0DP23); test: calcium-bound CALM1 binders on microarrays, profiling panel, artefact control for SMM control-protein annotation, biochemical, small-molecule microarray, Cy5-labelled CALM1, plus calcium (AID 1112); settings: Cy5-CALM1 binding fluorescence, higher = more signal;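 further: score merges spot fluorescence with signal to noise from triplicate slides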
# [16] = small-molecule microarray binders of probe aWnt5a, primary screen, biochemical, biotinylated probe, 635/667 nm fluorescence (AID 1113); settings: higher = more signal;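 further: score merges 667 nm fluorescence intensity with signal-to-noise per printed feature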
# [17] = small-molecule microarray binders of probe aShh, primary screen, biochemical, biotinylated probe, 635/667 nm fluorescence (AID 1114); settings: higher = more signal;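 further: probe is biotin-labelled aShh protein from a stem cell growth factor screen; measures binding of labelled protein to compounds printed on the slide; score merges feature fluorescence at 667 nm with signal-to-noise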
# [18] = small-molecule microarray binders of probe aNog, primary screen, biochemical, biotinylated probe, 635/667 nm fluorescence (AID 1115); settings: higher = more signal;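 further: probe is biotinylated aNog protein used at 0.15 µg/mL for 1 h at 4 C; z-score combines 667 nm fluorescence of each spot with its signal to noise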
# [19] = target: Torsin-1A-interacting protein 1 (Homo sapiens) (UniProt Q5JTV8); test: LAP1 binders from COS7 cell lysate, primary screen, small-molecule microarray, 635/667 nm fluorescence (AID 1116); settings: COS7-hLAP1 lysate binding, 635 nm fluorescence, higher = more signal
# [20] = target: Alpha-bungarotoxin (Bungarus multicinctus) (UniProt P60615); test: alpha-bungarotoxin binders on microarray, profiling panel, artefact control for SMM control protein annotation, biochemical, small-molecule microarray, Alexa647 label, 635/667 nm fluorescence (AID 1117); settings: alpha-BTX-A647 binding fluorescence, higher = more signal
# Alpha-bungarotoxin (Bungarus multicinctus), sequence (P60615 whole entry, looked up): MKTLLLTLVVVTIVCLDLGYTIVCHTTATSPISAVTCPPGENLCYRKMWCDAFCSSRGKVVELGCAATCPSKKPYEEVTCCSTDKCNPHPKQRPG
# Fibroblast growth factor 10 (Homo sapiens), sequence (O15520 whole entry, looked up): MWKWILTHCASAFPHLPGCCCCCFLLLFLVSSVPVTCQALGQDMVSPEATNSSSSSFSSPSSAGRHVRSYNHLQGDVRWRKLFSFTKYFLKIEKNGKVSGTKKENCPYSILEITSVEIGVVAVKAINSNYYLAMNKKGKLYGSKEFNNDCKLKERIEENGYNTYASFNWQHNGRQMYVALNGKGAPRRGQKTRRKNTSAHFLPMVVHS
# Epidermal growth factor receptor (Homo sapiens), sequence (P00533 whole entry, looked up): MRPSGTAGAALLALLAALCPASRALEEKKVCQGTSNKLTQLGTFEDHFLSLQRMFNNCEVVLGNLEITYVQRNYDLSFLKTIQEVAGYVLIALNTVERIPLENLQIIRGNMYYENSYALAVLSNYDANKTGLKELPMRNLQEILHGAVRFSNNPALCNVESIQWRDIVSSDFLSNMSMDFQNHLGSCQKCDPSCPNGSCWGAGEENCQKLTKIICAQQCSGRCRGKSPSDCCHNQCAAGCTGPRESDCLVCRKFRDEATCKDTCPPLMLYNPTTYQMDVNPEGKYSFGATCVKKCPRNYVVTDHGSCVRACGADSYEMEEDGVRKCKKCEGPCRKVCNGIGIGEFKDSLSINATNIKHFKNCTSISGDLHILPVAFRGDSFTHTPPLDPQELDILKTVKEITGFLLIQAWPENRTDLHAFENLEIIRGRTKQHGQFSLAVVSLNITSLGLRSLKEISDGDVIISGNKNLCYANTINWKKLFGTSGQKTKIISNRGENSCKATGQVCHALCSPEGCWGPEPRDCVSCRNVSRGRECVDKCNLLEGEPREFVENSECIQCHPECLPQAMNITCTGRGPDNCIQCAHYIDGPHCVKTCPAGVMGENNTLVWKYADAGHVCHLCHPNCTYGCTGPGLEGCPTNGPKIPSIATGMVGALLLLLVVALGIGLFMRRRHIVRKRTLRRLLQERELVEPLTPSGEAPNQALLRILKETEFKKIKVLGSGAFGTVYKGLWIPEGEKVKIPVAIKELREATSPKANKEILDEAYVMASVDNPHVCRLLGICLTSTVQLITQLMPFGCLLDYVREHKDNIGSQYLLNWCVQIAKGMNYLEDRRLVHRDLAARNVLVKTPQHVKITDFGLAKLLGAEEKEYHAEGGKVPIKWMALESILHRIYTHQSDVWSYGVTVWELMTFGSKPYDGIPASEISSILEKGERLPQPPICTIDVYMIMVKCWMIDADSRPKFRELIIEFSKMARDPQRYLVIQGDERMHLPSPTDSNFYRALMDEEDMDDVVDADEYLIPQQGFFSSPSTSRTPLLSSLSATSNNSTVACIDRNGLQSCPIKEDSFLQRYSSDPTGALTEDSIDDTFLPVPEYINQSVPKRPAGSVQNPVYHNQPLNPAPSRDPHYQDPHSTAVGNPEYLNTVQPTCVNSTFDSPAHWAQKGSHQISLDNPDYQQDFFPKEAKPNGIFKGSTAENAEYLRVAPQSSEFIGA
# Torsin-1A-interacting protein 1 (Homo sapiens), sequence (Q5JTV8 whole entry, looked up): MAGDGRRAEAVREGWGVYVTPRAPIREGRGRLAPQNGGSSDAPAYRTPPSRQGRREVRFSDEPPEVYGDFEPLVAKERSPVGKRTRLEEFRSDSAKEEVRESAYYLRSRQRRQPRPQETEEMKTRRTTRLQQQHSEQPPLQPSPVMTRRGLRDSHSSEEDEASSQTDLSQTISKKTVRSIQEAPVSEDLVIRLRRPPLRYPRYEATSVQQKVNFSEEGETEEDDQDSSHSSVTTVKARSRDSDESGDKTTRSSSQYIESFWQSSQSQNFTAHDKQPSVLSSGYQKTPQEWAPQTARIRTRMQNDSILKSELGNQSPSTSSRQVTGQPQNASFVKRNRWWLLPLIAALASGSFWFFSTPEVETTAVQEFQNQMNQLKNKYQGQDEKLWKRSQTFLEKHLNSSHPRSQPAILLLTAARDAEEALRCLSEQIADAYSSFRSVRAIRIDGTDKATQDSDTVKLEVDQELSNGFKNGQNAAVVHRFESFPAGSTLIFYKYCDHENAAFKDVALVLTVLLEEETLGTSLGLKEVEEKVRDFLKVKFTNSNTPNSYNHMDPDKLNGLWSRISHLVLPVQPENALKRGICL
# Left-right determination factor 2 (Homo sapiens), sequence (O00292 whole entry, looked up): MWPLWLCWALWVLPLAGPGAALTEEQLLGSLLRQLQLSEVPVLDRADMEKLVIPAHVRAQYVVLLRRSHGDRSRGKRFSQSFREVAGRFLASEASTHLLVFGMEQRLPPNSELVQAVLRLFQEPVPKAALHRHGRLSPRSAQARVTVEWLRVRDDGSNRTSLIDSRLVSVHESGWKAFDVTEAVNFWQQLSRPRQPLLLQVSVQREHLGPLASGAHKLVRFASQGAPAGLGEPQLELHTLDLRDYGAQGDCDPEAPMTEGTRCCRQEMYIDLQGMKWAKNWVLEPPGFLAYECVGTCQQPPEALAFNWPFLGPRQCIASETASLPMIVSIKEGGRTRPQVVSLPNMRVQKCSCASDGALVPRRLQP
# Dickkopf-related protein 1 (Homo sapiens), sequence (O94907 whole entry, looked up): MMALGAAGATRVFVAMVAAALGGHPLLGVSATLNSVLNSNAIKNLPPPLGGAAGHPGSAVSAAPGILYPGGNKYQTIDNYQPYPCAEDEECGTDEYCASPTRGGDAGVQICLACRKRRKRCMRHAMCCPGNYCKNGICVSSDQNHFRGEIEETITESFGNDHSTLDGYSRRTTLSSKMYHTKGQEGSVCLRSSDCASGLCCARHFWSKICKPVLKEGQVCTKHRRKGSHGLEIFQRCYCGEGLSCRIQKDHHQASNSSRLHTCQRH
# Follistatin-related protein 3 (Homo sapiens), sequence (O95633 whole entry, looked up): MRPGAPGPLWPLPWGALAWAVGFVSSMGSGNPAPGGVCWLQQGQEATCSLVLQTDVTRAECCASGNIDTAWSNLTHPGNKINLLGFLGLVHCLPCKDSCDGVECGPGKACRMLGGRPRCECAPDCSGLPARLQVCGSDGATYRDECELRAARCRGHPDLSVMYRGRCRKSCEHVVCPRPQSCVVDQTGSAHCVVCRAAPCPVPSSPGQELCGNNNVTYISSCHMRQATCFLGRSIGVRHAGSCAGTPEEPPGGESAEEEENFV
Compound,composite z-score [1],composite z-score [2],composite z-score [3],z-score [4],composite z-score [5],composite z-score [6],composite z-score [7],composite z-score [8],composite z-score [9],composite z-score [10],composite z-score [11],z-score [12],composite z-score [13],composite z-score [14],composite z-score [15],composite z-score [16],composite z-score [17],composite z-score [18],composite z-score [19],composite z-score [20]
CO[C@H]1COC(=O)CCC[C@@H](C)[C@H](OC)COC(=O)[C@@H](C)NC(=O)CC=C[C@@H]1C,1.69,-0.502,-1.14,-1.15 (inactive),0.313,0.97,1.2,0.938,1.57,1.21,-1.44,-1.29,1.19,-0.654,-1.61,-0.117,0.0483,-0.0684,0.992,-0.314
CCOC(=O)CCN1C(=O)[C@H]2[C@H]3[C@H](O)[C@H](O)CC(=NOCc4ccccc4)[C@H]3CC[C@H]2C1=O,0.1,1.27,1.32,0.509 (inactive),-0.556,-0.395,0.193,-0.828,-1.06,0.288,-0.207,0.676,0.389,-0.205,-0.329,-0.174,-0.0977,-0.0312,0.0908,0.857
O=C(NN=C1C[C@@H](O)[C@@H](O)[C@@H]2[C@@H]3C(=O)N(C4CCCCC4)C(=O)[C@@H]3CC[C@@H]12)OCc1ccccc1,0.174,0.261,0.515,0.662 (inactive),0.0342,0.0686,-0.0311,0.524,-0.0447,-0.347,-0.671,-0.771,0.482,-0.367,-0.606,-0.115,0.0156,-0.0522,-0.534,-0.0382
CCc1cc2c(nc1CC)CCN(CCC(C)=NOC[C@H]1O[C@H](c3ccccc3)C=C[C@@H]1Oc1ccc(OC)cc1)C2,0.507,0.46,0.0691,-1.47 (inactive),-0.344,-0.26,-0.0924,-0.0668,-0.159,0.813,0.371,-3.16,-0.0061,-0.112,0.366,-0.0944,0.0639,-0.0065,0.76,0.292
CO[C@H]1COC(=O)CC=C[C@H](C)[C@@H](OC)COC(=O)[C@@H](C)NC(=O)CC=C[C@@H]1C,1.23,-0.377,-1.17,-0.653 (inactive),0.447,0.597,1.27,1.44,1.49,1.52,-2.13,-1.42,0.962,-0.857,-1.55,-0.119,-0.367,-0.274,0.12,-0.352
CON=C(C)CCC(=O)OC[C@H]1O[C@H](c2ccccc2)C=C[C@@H]1Oc1ccc(OC)cc1,0.712,-0.174,-0.15,0.115 (inactive),0.142,-0.496,0.213,0.189,0.474,0.854,-0.65,0.275,0.353,-0.515,-0.724,0.0257,-0.0769,-0.148,0.474,-0.0686
C#CCCCON=C1[C@H]2CCn3c(=O)n(-c4ccccc4)c(=O)n3[C@H]2[C@H](O)[C@@H]2O[C@H]12,0.164,0.238,-0.615,-1.65 (inactive),0.291,0.621,0.537,0.725,0.521,0.127,0.438,-2.97,0.602,-0.312,-0.273,-0.0792,-0.0146,-0.17,-0.131,0.515
CCOC(=O)[C@H](CC(C)C)NC(=O)CCC1CC(OC(=O)NCCc2ccc(F)cc2)CC2(CCCC(COC(=O)NCCc3ccccc3OC)O2)O1 (stereo not given in full),0.82,-0.186,-0.313,-0.135 (inactive),0.768,0.773,0.603,0.744,0.526,-0.0274,1.29,-1.38,0.61,1.57,0.535,-0.119,0.157,-0.0787,0.793,0.493
CCOC(=O)[C@H](CC(C)C)NC(=O)CCC1CC(OC(=O)NCCc2ccc(F)cc2)CC2(CCCC(COC(=O)NCCc3ccc(Cl)cc3)O2)O1 (stereo not given in full),0.654,-0.26,-0.681,0.0483 (inactive),0.675,0.46,0.517,0.79,0.483,-1.71,0.585,-1.19,0.839,-0.222,-0.0499,-0.0044,-0.156,-0.45,0.456,1.02
O=C1[C@H]2[C@H]3[C@H](O)[C@H](O)CC(=NOC[C@@H](O)COCc4ccco4)[C@H]3CC[C@H]2C(=O)N1c1ccc(F)cc1F,-0.295,0.0973,-0.901,-2.86 (inactive),-0.921,0.0894,-0.553,-0.529,-0.301,-0.413,-3.61,-0.988,0.0845,-1.3,-1.07,-0.282,-0.504,1.39,0.346,-0.59
